Test system: CDK2
Conditions: concentration: 1 μM, replicates: in singlicate; n = 1
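Note: KINOMEscan kinase panel screen.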

Point of comparison: `COc1cc2ncn(-c3cc(OCc4ccncc4)c(C(N)=O)s3)c2cc1OC` [GSK336313], “%Inh” value 0%. Against it:
- COc1cc2ncn(-c3cc(OCCCc4ccccc4)c(C(N)=O)s3)c2cc1OC [GSK205189] — the same, 0%
- O=C1NC(=O)C(c2ccccc2)=C1Nc1cccc(O)c1 [SB-390534] — higher, 2%
- CN1C(=O)C(Nc2ccccc2)=C(c2ccccc2)C1=O [SB-300079] — the same, 0%
- COc1ccc(-n2cnc3c(N)ncnc32)cc1 [SKF-97236] — higher, 19%
- COc1ccc(Nc2nccc(N3CCC(NS(=O)(=O)c4ccc(NC(C)=O)cc4)C3)n2)cc1 (stereo not shown) [GSK1379729] — higher, 2%
- Nc1ncnc2c1ncn2-c1cccc2ccccc12 [SKF-97184] — the same, 0%
- Nc1nc(-c2ccccc2F)c(-c2ccnc3ccccc23)s1 [GW560459] — the same, 0%
- CCc1nc(-c2cccc(C)c2)c(-c2ccncc2)s1 — the same, 0%
- CCS(=O)c1ccc(-c2coc3ccc(-c4nnc(C)o4)cc23)cc1 (stereo not shown) — the same, 0%
- O=c1cc(N2CCOCC2)nc2n(Cc3ccc(F)c(Cl)c3)ccn12 [GSK2297099] — the same, 0%
- COC(=O)c1c(-c2ccccc2)c2cc(Br)ccc2c(=O)n1Cc1ccc(NC(=O)CCC(=O)O)cc1 — higher, 4%
- CCn1c(-c2nonc2N)nc2ccccc21 [SB-693162/GW549034] — the same, 0%
- CCC(=O)c1c(-c2ccccc2)c2cc(Cl)ccc2c(=O)n1Cc1cc(S(C)(=O)=O)n(CC(N)=O)n1 — the same, 0%
- O=C(Nc1n[nH]c2nc(-c3ccccc3)c(Cl)cc12)C1CC1 [SB-734909] — higher, 2%
- COc1cccc(-n2cnc3c(N)ncnc32)c1 [SKF-97416] — higher, 4%
- CCS(=O)(=O)c1ccc(OC)c(Nc2ncc(-c3ccc(F)cc3)o2)c1.Cl [GW591947] — the same, 0%
- COc1cc(OC)cc(-c2cc3cnc(N)nc3nc2NC(=O)NC(C)(C)C)c1 — the same, 0%
- COc1cc2nccc(Nc3ccc(OCc4ccc(NC(C)=O)cc4)cc3)c2cc1OC.Cl [GW440135] — the same, 0%
- O=C(Nc1n[nH]c2cc(-c3ccccc3F)ccc12)C1CC1 [SB-733371] — higher, 25%
- CN1C(=O)C(Nc2cc(Cl)c(O)c(Cl)c2)=C(c2ccc(Cl)cc2)C1=O [SB-404321] — the same, 0%
- C[C@@H]1CC[C@H](C(=O)NC2CCCCC2)CN1c1cc(-c2ccc3c(N)n[nH]c3c2)nc(N)n1 [GSK2291363] — higher, 1%

Reference: paper PMC5540273 (PLoS ONE, 2017)
